# Assay results as given in PubChem BioAssay AID2603 (Johns Hopkins Ion Channel Center, 2010).
# Results with a measured potency or affinity are listed apart.
# Biological target: Potassium voltage-gated channel subfamily KQT member 2 (Rattus norvegicus) (UniProt O88943)
# Assay: potentiation of rat KCNQ2 current – cell-based, automated electrophysiology, mechanism study for KCNQ2 potentiator project, dose response (AID 2603)
# Conditions: KCNQ2-CHO cells, automated patch clamp current potentiation; at 30 µM (top of the series)
# Sequence of Potassium voltage-gated channel subfamily KQT member 2 (Rattus norvegicus) (O88943 whole entry, looked up): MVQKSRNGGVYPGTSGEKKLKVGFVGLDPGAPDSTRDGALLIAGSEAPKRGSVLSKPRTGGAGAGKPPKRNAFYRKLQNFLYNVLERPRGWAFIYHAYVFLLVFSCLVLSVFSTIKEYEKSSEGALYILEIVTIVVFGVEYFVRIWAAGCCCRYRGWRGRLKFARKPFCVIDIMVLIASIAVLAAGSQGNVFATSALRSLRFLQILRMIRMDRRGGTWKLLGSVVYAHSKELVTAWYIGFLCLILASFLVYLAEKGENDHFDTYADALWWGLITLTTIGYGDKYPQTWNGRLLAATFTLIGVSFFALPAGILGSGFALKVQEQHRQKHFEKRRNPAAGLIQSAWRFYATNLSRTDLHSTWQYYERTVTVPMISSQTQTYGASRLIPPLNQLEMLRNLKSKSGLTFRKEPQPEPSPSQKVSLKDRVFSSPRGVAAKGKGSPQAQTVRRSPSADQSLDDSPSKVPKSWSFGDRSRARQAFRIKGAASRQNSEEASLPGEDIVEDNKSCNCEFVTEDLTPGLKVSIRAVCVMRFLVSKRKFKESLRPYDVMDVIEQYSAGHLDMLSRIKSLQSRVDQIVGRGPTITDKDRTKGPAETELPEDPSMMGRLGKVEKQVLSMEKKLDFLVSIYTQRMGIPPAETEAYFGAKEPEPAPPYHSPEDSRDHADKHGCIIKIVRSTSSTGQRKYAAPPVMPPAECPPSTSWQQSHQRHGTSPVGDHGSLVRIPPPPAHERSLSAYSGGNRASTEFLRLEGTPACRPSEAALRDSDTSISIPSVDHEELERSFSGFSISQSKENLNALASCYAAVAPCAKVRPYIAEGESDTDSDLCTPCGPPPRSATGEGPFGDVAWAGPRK
smiles,measurement,value
O=c1[nH]sc2cc(F)ccc12,potentiation,102
